# CYP2C19 inh: blockers of cytochrome P450 2C19 activity – biochemical, luminescence, ADME assay, primary screen. P33261. CYP2C19 Supersomes, luciferin-H EGE luminescence, 30 min. inhibition, % at 5 µM. 96,000 compounds, 21% hits;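 active = CYP2C19 inhibition above a set limit at 5 µM in the primary screen, cut at about 50% in these data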;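 also: plate controls were negative control wells for no effect and 2.5 mM tranylcypromine positive control for full effect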
# Target sequence (P33261 whole entry, looked up): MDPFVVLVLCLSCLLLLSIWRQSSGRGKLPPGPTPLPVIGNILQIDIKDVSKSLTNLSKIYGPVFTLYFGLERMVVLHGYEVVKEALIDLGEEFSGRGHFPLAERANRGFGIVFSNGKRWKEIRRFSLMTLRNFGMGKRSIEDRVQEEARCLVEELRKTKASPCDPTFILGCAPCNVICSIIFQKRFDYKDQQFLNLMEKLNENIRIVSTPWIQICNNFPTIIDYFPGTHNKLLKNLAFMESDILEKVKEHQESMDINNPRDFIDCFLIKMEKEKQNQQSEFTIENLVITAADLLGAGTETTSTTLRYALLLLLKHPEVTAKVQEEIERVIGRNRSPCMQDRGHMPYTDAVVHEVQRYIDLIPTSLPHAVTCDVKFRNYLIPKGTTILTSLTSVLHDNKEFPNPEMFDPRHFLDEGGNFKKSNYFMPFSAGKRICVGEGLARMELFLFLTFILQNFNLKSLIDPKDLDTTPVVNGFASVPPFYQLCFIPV
# Mac1 fbg inh: inhibitors of CD11b/CD18 adhesion to fibrinogen, primary screen, K562 cells, luminescence; Integrin beta-2 (Homo sapiens) + Integrin alpha-M (Homo sapiens), P05107+P11215; ATPlite luminescence; Mn2+ added to activate the integrin; inhibition, % at 10 µM; 93,000 compounds, 0.54% hits;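 active = primary inhibition of 50% or more at 10 µM, then 40% or more on retest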
# CYP2C9 inhib: blockers of cytochrome P450 2C9 activity – biochemical, luminescence, ADME assay, primary screen | CYP2C9 Supersomes, luciferin-H conversion | inhibition, % at 5 µM | 96,000 compounds, 20% hits | AID 777, 2007;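 active = blocking of liver enzyme CYP2C9 beyond about 50% at 5 µM, limit read from the data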
# CD11b adhes enh: enhancers of CD11b/CD18 adhesion to fibrinogen, primary screen, K562 cells, luminescence; Integrin beta-2 (Homo sapiens) + Integrin alpha-M (Homo sapiens), P05107+P11215; ATPlite luminescence; activation, % at 10 µM; 93,000 compounds, 0.07% hits;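 active = 10 µM primary screen giving 50% or more activity, confirmed by 40% or more on retest at that dose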
# CYP2C9 activ: human CYP2C9 activators, primary screen, biochemical, luminescence; 96,000 compounds, 1.4% hits; AID 1024, 2008; recombinant CYP2C9, luciferin-H conversion; hits give high values; factor 1 = untreated enzyme, 0 = blocked; activation factor at 5 µM;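 active = activation factor of 2 or more for CYP2C9 at a 5 µM dose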;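 also: 0 = sulfaphenazole-blocked wells and 1 = vehicle-only wells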
# CYP2C19 activ: human CYP2C19 activators, primary screen, biochemical, luminescence | Cytochrome P450 2C19 (Homo sapiens), P33261 | recombinant CYP2C19, luciferin-H EGE luminescence; hits give high values; 0 = fully inhibited enzyme, 1 = untreated enzyme | activation factor at 5 µM | 96,000 tested, under 10 active;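 active = activation factor of at least 2 at 5 µM in the primary screen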;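 also: 0 = wells with 2.5 mM tranylcypromine and 1 = vehicle-only wells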
# The depositor's hits bear a star; . = no result given. Shown are actives, neighbours in structure and some others; about 28% of the full set was active somewhere.
SMILES,CYP2C19 inh,Mac1 fbg inh,CYP2C9 inhib,CD11b adhes enh,CYP2C9 activ,CYP2C19 activ
O=C(c1ccccc1Br)N1CCN(c2ccccc2)CC1,60*,-25,33,6,0.7,0.4
CC1Cc2ccccc2N1C(=O)CN1C(=O)CN(C)C(=O)c2ccccc21 (centres undefined),-8,-2,-31,-3,1.3,1.1
CCN(CC)CCCNc1oc(-c2cccc(Cl)c2)nc1C#N,10,.,11,.,0.9,0.9
CC(=O)c1cccc(NC(=O)CCOc2ccccc2)c1,22,-6,-83,-3,1.8,0.8
Cc1cc(C)cc(OCC(=O)Nc2ccc(N3CCN(S(C)(=O)=O)CC3)cc2)c1,-18,1,-11,7,1.1,1.2
CCOc1ccccc1NC(=O)C(Sc1ccccc1)c1ccccc1 (centres undefined),40,15,-24,0,1.2,0.6
O=C(NCc1cccs1)C1CCCN(S(=O)(=O)c2ccc(Br)s2)C1 (centres undefined),-3,8,-31,0,1.3,1
COc1ccc(-c2[nH]ncc2/C=C(\C#N)C(=O)NC2CC2)cc1,54*,-1,52*,-4,0.5,0.5
O=C(O)C1CCCCC1C(=O)NCCCn1ccnc1 (centres undefined),16,-10,14,-4,0.9,0.8
C=CCn1c(SCC(=O)Nc2cc(C)on2)nc2sc(CC)cc2c1=O,5,18,72*,-1,0.3,0.9
CC(=O)N1CCC(C(=O)c2ccc(Cl)cc2)CC1,15,1,2,-2,1,0.8
CCCCC(CC)CNC(=O)C1CCCN(S(=O)(=O)c2cnc[nH]2)C1 (centres undefined),100*,-10,93*,0,0.1,0
COc1ccccc1CNC(=O)COC(=O)C1=COCCO1,61*,-9,5,-1,0.9,0.4
CCCCCn1c(C(Cc2ccccc2)NC(C)=O)nc2ccccc21 (centres undefined),74*,-4,23,1,0.8,0.3
COc1ccc(Oc2nc(SC)nc3ccccc23)cc1,1,-2,-6,-1,1.1,1
CSc1ccccc1-n1nnnc1SCc1ccccc1,87*,15,66*,1,0.3,0.1
CC(C)(C)c1ccc(C(=O)NNC(=O)c2ccccc2Br)cc1,-10,-6,-5,2,1.1,1.1
CC(C)NC(=O)c1cc(=O)n(C)c(=O)n1C,14,-5,10,0,0.9,0.9
COCCCNC(=O)C1CCCN(C(=O)Nc2ccc(OC)cc2)C1 (centres undefined),-7,.,8,.,0.9,1.1
COc1cc([N+](=O)[O-])ccc1NC(=O)C[n+]1ccccc1,.,2,.,-5,.,.
CCOc1ccc(Nc2c3c(nc4ncnn24)CC(C)CC3)cc1 (centres undefined),52*,-9,37,0,0.6,0.5
c1ccc(-c2oc3ncnc(NCCCN4CCOCC4)c3c2-c2ccccc2)cc1,90*,18,94*,3,0.1,0.1
COCCNc1nnc(SC(C)C(=O)Nc2ccc(-c3nc4ccc(C)cc4s3)cc2)s1 (centres undefined),.,22,.,34,.,.
O=C(CCc1ccccc1)c1ccc2c(c1)OCCCO2,-2,15,16,-3,0.8,1
Cc1nc2cc(NC(=O)COc3ccc(C#N)cc3)ccc2n1-c1ccccc1,23,-3,38,-4,0.6,0.8
SMILES,CYP2C19 inh,Mac1 fbg inh,CYP2C9 inhib,CD11b adhes enh,CYP2C9 activ,CYP2C19 activ
CCCn1c(SCC(=O)N2c3ccccc3CCc3ccccc32)nc2c1c(=O)n(C)c(=O)n2C,20,6,0,-3,1,0.8
CCOC(=O)c1sc2nccc(N(C)C)c2c1N=CNOC,6,-24,50*,-4,0.5,0.9
O=C(COc1cccc(F)c1)N[C@@H](Cc1ccccc1)c1nc2ccccc2[nH]1,.,-4,.,4,.,.
COc1ccc(-n2c(Cc3cccn3C)nnc2SCC(=O)Nc2ccc(F)cc2F)cc1,27,3,55*,3,0.4,0.7
CC1Cc2ccccc2N1CC(=O)NC(c1ccccc1)c1ccccc1 (centres undefined),.,-2,.,5,.,.
CCSc1nccc(-c2nn(-c3ccc(C)cc3)ccc2=O)n1,46,-1,63*,-2,0.4,0.5
Cc1ccc(C(=O)Nc2ccc3c(c2)OCCO3)o1,46,9,25,-5,0.8,0.5
CCCC(=O)CN1C(=O)C2(OCCO2)c2ccccc21,6,6,11,0,0.9,0.9
O=C(Cn1c(NCCO)nc2ccccc21)NCCc1ccc(F)cc1,17,0,-2,2,1,0.8
O=C(Nc1cc(C(F)(F)F)ccc1N1CCOCC1)c1ccc2ccccc2n1,31,-4,60*,3,0.4,0.7
C=CCn1c(N)c(-c2nc3ccccc3n2C)sc1=S,44,6,86*,-3,0.1,0.6
COCCCNC(=O)/C(=C\c1cccn1C)NC(=O)c1cccs1,.,-20,.,-1,.,.
O=C(c1ccco1)N1CCN(C(=O)c2cc3c(=O)oc4ccccc4c3s2)CC1,27,-1,61*,-4,0.4,0.7
CCOC(=O)C1=C(CSc2nc3ccccc3s2)NC(=O)NC1c1cc(C)ccc1C (centres undefined),68*,.,78*,.,0.2,0.3
Cc1cccc(C(=O)NC(NCc2ccco2)C(Cl)(Cl)Cl)c1 (centres undefined),32,.,58*,.,0.4,0.7
CC(=O)Nc1ccc(C(=O)N/N=C/c2ccccc2OC(=O)c2ccc(Cl)cc2)cc1,40,.,60*,.,0.4,0.6
COc1ccc(C(=O)N2CCCC(c3nc(-c4cccs4)no3)C2)cc1 (centres undefined),84*,7,74*,-2,0.3,0.2
NNc1nnc(-c2ccccc2)c(-c2ccccc2)n1,88*,-8,79*,2,0.2,0.1
O=C(CSc1ncnc2c1cnn2Cc1ccccc1)Nc1ccc2c(c1)OCCO2,58*,.,55*,.,0.5,0.4
Cc1ccc(C2CC(=O)N(c3ccc(F)cc3)C3=C2C(=O)CCC3)cc1 (centres undefined),17,24,29,0,0.7,0.8
CCS(=O)(=O)N1CCN(Cc2ccccc2OC)CC1,89*,-9,15,1,0.8,0.1
COc1ccccc1NC(=S)N(Cc1ccco1)Cc1cc2cc(C)cc(C)c2[nH]c1=O,.,4,.,-1,.,.
CCC(OC(=O)c1nsc(Cl)c1Cl)C(=O)NCc1ccco1 (centres undefined),59*,5,57*,2,0.4,0.4
O=C(CSc1nc(-c2ccccc2)c(-c2ccccc2)o1)Nc1nnc(-c2ccccc2)s1,34,-2,38,5,0.6,0.7
O=C1c2ccccc2C(=O)N1CCOCCN1C(=O)c2ccccc2C1=O,3,-5,-5,-3,1.1,1

# Screens as filed in PubChem BioAssay.
